# Source: PubChem BioAssay (NCATS)
# Results filed as inconclusive are left out. Where a call stands in place of a potency, no number is given. Active and inactive are the calls of the source. Calls follow the shape of the dose curve; as a rule, active = well fitted inhibition curve with a large enough effect; inconclusive = small, poorly fitted or top-dose-only effect; inactive = flat fitted curve, though single readings scatter.
# What was measured:
# Test in all cases: qHTS profiling for inhibitors of Plasmodium falciparum proliferation (AID 504749); also: nearly all actives have a fitted effect of over 60% in size
# Details in all cases: P. falciparum in erythrocytes, SYBR Green DNA, 72 h; series mostly up to 28.7 µM
# CP237 = system: CP237
# Method in brief: (§1)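 Three-day growth assay of blood-stage parasites in erythrocytes (0.3% parasitemia, 2.5% hematocrit) at 37 C, 5% CO2, quantified by SYBR Green DNA staining after overnight detergent lysis.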
# CP238 = system: CP238
# Method in brief: as §1
# CP247 = system: CP247
# Method in brief: as §1
# CP250 = system: CP250
# Method in brief: as §1
# CP252 = system: CP252
# Method in brief: as §1
# CP256 = system: CP256
# Method in brief: as §1
# CP260 = system: CP260
# Method in brief: as §1
# CP262 = system: CP262
# Method in brief: as §1
# CP265 = system: CP265
# Method in brief: as §1
# CP266 = system: CP266
# Method in brief: as §1
# Potency is read from the fitted curve at half-maximal effect.
Compound,Potency (CP237),Potency (CP238),Potency (CP247),Potency (CP250),Potency (CP252),Potency (CP256),Potency (CP260),Potency (CP262),Potency (CP265),Potency (CP266)
COc1ccc(CN(CCN(C)C)c2ccccn2)cc1,5.01 µM (active),inactive,inactive,inactive,inactive,inactive,inactive,inactive,,
CCCOc1ccccc1-c1nc2n[nH]nc2c(=O)[nH]1,inactive,inactive,inactive,inactive,inactive,inactive,inactive,inactive,inactive,inactive
NC(Cc1ccc(Cl)cc1)C(=O)O (stereo unspecified),inactive,inactive,inactive,inactive,inactive,inactive,inactive,inactive,inactive,inactive
CCCCCN(CCCCC)C(=O)C(CCC(=O)O)NC(=O)c1ccc(Cl)c(Cl)c1 (stereo unspecified),inactive,inactive,inactive,inactive,inactive,inactive,inactive,inactive,inactive,inactive
CCN(CC)CCNC(=O)c1cc(S(C)(=O)=O)ccc1OC,inactive,inactive,inactive,inactive,inactive,inactive,inactive,inactive,inactive,
CN1CCN(C2=Nc3ccccc3Oc3ccc(Cl)cc32)CC1,inactive,inactive,inactive,inactive,inactive,inactive,inactive,inactive,inactive,inactive
c1cnc(N2CCN(Cc3ccc4c(c3)OCO4)CC2)nc1,inactive,inactive,inactive,inactive,inactive,inactive,inactive,inactive,inactive,inactive
C[N+](C)(C)CCOC(=O)CCC(=O)OCC[N+](C)(C)C,inactive,inactive,inactive,inactive,inactive,inactive,inactive,inactive,inactive,inactive
CN(C)C(=O)Oc1cccc([N+](C)(C)C)c1,inactive,inactive,inactive,inactive,inactive,inactive,inactive,inactive,inactive,inactive
CC(=O)Nc1nnc(S(N)(=O)=O)s1,inactive,inactive,inactive,inactive,inactive,inactive,inactive,inactive,inactive,inactive
CCN1CCc2nc(N)oc2CC1,inactive,inactive,inactive,inactive,inactive,inactive,inactive,inactive,inactive,inactive
CCOC(=O)C1=C(C)NC(C)=C(C(=O)OC)C1c1cccc(Cl)c1Cl (stereo unspecified),inactive,inactive,inactive,inactive,inactive,inactive,inactive,inactive,inactive,inactive
COC(=O)C1=C(C)NC(C)=C(C(=O)OC(C)(C)CN(C)CCC(c2ccccc2)c2ccccc2)C1c1cccc([N+](=O)[O-])c1 (stereo unspecified),2.51 µM (active),3.98 µM (active),3.16 µM (active),3.55 µM (active),3.55 µM (active),2.82 µM (active),2.24 µM (active),4.26 µM (active),3.55 µM (active),6.75 µM (active)
CC(=O)[C@@]1(O)CC[C@H]2[C@@H]3CCC4=CC(=O)CC[C@]4(C)[C@H]3CC[C@@]21C,inactive,inactive,inactive,inactive,inactive,inactive,inactive,inactive,inactive,inactive
CCN1CCC[C@H]1CNC(=O)c1c(O)c(Cl)cc(Cl)c1OC,inactive,inactive,inactive,inactive,inactive,inactive,inactive,inactive,inactive,inactive
CCCN(CCC)CCc1cccc2c1CC(=O)N2,inactive,inactive,inactive,inactive,inactive,inactive,inactive,inactive,inactive,inactive
COc1ccc([C@@H]2Sc3ccccc3N(CCN(C)C)C(=O)[C@@H]2OC(C)=O)cc1,inactive,inactive,inactive,inactive,inactive,inactive,inactive,inactive,inactive,inactive
O=C(O)CN(CCOCCOCCN(CC(=O)O)CC(=O)O)CC(=O)O,inactive,inactive,inactive,inactive,inactive,inactive,inactive,inactive,inactive,inactive
O=c1[nH]c(=O)n([C@H]2C[C@H](O)[C@@H](CO)O2)cc1Br,inactive,inactive,inactive,inactive,inactive,inactive,inactive,inactive,inactive,inactive
C[N+](C)(C)CCCCCCCCCC[N+](C)(C)C,3.16 µM (active),5.01 µM (active),5.01 µM (active),7.08 µM (active),3.98 µM (active),2.51 µM (active),2.24 µM (active),1.69 µM (active),2.82 µM (active),4.78 µM (active)
Nc1ncn([C@@H]2O[C@H](CO)[C@@H](O)[C@H]2O)c(=O)n1,inactive,inactive,inactive,inactive,inactive,inactive,inactive,inactive,inactive,inactive

Compound,Potency (CP237),Potency (CP238),Potency (CP247),Potency (CP250),Potency (CP252),Potency (CP256),Potency (CP260),Potency (CP262),Potency (CP265),Potency (CP266)
OCCN1CCN(CCCN2c3ccccc3C=Cc3ccccc32)CC1,5.01 µM (active),11.2 µM (active),5.01 µM (active),6.31 µM (active),6.31 µM (active),3.55 µM (active),5.01 µM (active),6.75 µM (active),4.47 µM (active),13.5 µM (active)
O=C(O)CCCCCCCC(=O)O,inactive,inactive,inactive,inactive,inactive,inactive,inactive,inactive,inactive,inactive
NC(=O)N1c2ccccc2C=Cc2ccccc21,inactive,inactive,inactive,inactive,inactive,inactive,inactive,inactive,inactive,inactive
COc1cc2c(cc1OC)-c1cc(=Nc3c(C)cc(C)cc3C)n(C)c(=O)n1CC2,3.16 µM (active),10 µM (active),5.62 µM (active),3.55 µM (active),11.2 µM (active),4.47 µM (active),3.16 µM (active),4.78 µM (active),7.94 µM (active),6.75 µM (active)
C[C@H](CS)C(=O)N1CCC[C@H]1C(=O)O,inactive,inactive,inactive,inactive,inactive,inactive,inactive,inactive,inactive,inactive
CCN(CC)CCNC(=O)c1ccc(NC(C)=O)cc1,inactive,inactive,inactive,inactive,inactive,inactive,inactive,inactive,inactive,
NC/C=C/C(=O)O,inactive,inactive,inactive,inactive,inactive,inactive,inactive,inactive,inactive,inactive
CC(C(=O)O)c1ccc(CC2CCCC2=O)cc1 (stereo unspecified),inactive,inactive,inactive,inactive,inactive,inactive,inactive,inactive,inactive,inactive
CCCCOCCOCCOCc1cc2c(cc1CCC)OCO2,inactive,inactive,inactive,inactive,inactive,inactive,inactive,inactive,inactive,
CCCCNc1ccc(C(=O)OCCN(C)C)cc1,inactive,inactive,inactive,inactive,inactive,inactive,inactive,inactive,inactive,
Cc1nnc(SCC2=C(C(=O)O)N3C(=O)[C@@H](NC(=O)Cn4cnnn4)[C@H]3SC2)s1,inactive,inactive,inactive,inactive,inactive,inactive,inactive,inactive,inactive,inactive
Cc1cc(C)c(/C=C2\C(=O)Nc3ccccc32)[nH]1,inactive,inactive,inactive,inactive,inactive,inactive,inactive,inactive,inactive,inactive
CCNC(=O)N1CCN(CCCC(c2ccc(F)cc2)c2ccc(F)cc2)CC1,2.51 µM (active),3.16 µM (active),1 µM (active),1 µM (active),3.98 µM (active),0.794 µM (active),3.16 µM (active),3.01 µM (active),0.794 µM (active),6.01 µM (active)
O=C1NCN(c2ccccc2)C12CCN(CCCC(c1ccc(F)cc1)c1ccc(F)cc1)CC2,6.31 µM (active),8.91 µM (active),7.08 µM (active),10 µM (active),7.08 µM (active),5.01 µM (active),10 µM (active),inactive,5.62 µM (active),
Cc1ccc(=O)n(-c2ccccc2)c1,inactive,inactive,inactive,inactive,inactive,inactive,inactive,inactive,inactive,
CN=C(NC#N)NCCSCc1nc[nH]c1C,inactive,inactive,inactive,inactive,inactive,inactive,inactive,inactive,inactive,inactive
CN1CCN(CC(=O)N2c3ccccc3C(=O)Nc3cccnc32)CC1,inactive,inactive,inactive,inactive,inactive,inactive,inactive,inactive,inactive,
CCCCNC(=O)NS(=O)(=O)c1ccc(C)cc1,inactive,inactive,inactive,inactive,inactive,inactive,inactive,inactive,inactive,inactive
NC1=NCC2c3ccccc3Cc3ccccc3N12 (stereo unspecified),inactive,inactive,inactive,inactive,inactive,inactive,inactive,inactive,inactive,inactive
CSc1ccc(C(=O)c2[nH]c(=O)[nH]c2C)cc1,inactive,inactive,inactive,inactive,inactive,inactive,inactive,inactive,inactive,inactive
Nc1c2c(nc3ccccc13)CCCC2O (stereo unspecified),inactive,inactive,inactive,inactive,inactive,inactive,inactive,inactive,inactive,inactive
